Screening data deposited in PubChem by National Center for Advancing Translational Sciences (NCATS).
DT40 TDP1 no CPT: qHTS for Inhibitors of human tyrosyl-DNA phosphodiesterase 1 (TDP1): qHTS in cells in absence of CPT; DT40 Tdp1-/- hTDP1 cells, no CPT, ATP luminescence, 48 h; Potency, µM (titrated, usually from 46.2 µM), without a hit: at the top dose activity change, negative = growth inhibition, hits mostly inhibitors; 420,000 tested, 15% active; AID 686978, 2013; note: potency is the fitted concentration of half-maximal effect; nearly all actives have a fitted effect of over 55% in size
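Compound effects on proliferation are scored in DT40 Tdp1-/-;hTDP1 cells in the absence of CPT. ATP levels (CellTiter-Glo luminescence) are recorded after a ≥48 hr, 37 °C incubation.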
HT1080NT lethal: qHTS for induction of synthetic lethality in tumor cells producing 2HG: qHTS for the HT-1080-NT fibrosarcoma cell line; 360,000 tested, 1.6% active; AID 686970, 2013; Potency, µM (titrated, usually from 46.1 µM), inactives show at the highest dose activity, negative = less viability, usual class: cytotoxic; HT-1080-NT fibrosarcoma viability, CellTiter-Glo ATP luminescence, 48 h;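 note: NT is the 2HG producing partner of a matched IDH1 knockdown line; potency is the fitted concentration of half-maximal effect; 0% = DMSO-treated cells and -100% = media-only wells without cells; nearly all actives have a fitted effect of over 55% in size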
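750 cells/well, RPMI + 5% FBS; 2 h settle, compound pin-transfer, 48 h at 37 degrees C. CellTiter-Glo 10 min RT, luminescence. Normalized to DMSO and media-only wells.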
HT1080 IDH1KD tx: qHTS for induction of synthetic lethality in tumor cells producing 2HG: qHTS for the HT-1080-IDH1KD cell line | AID 686971, 2013 | Potency, µM (doses to about 46.1 µM), for the others: top-dose activity, negative = toxicity, actives largely listed as cytotoxic | HT-1080 IDH1 knockdown viability, ATP luminescence, 48 h | 360,000 tested, 2% active;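 note: potency is the fitted concentration of half-maximal effect; 0% = DMSO wells and -100% = cell-free medium wells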
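In this qHTS, HT-1080 cells depleted of IDH1 are exposed for 48 h at 37 °C to compound titrations. Toxicity is scored from CellTiter-Glo luminescence, with DMSO as full viability and medium alone as none.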
IL1B secr inh: qHTS for Inhibitors of Inflammasome Signaling: IL-1-beta AlphaLISA Primary Screen. THP-1 LPS/ATP IL-1B secretion, AlphaLISA, 16 h; active compounds read low. activity change, % at 57.5 µM. 360,000 tested, 4.7% active; in the data active = activity change below about -50%; inconclusive = mostly about -30% to -49%
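Secreted IL-1B measured by AlphaLISA bead assay after 16 h compound exposure of THP-1 cells; compounds (final up to 57.5 uM) added 1 h before LPS (250 ng/mL) and ATP (1.25 mM) stimulation; lower signal means less secretion.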
DT40 TDP1 CPT: qHTS for Inhibitors of human tyrosyl-DNA phosphodiesterase 1 (TDP1): qHTS in cells in presence of CPT. AID 686979, 2013. 420,000 tested, 12% active. Potency, µM (titrated, usually from 46.2 µM), without a hit: top-dose activity change, negative = growth inhibition, hits mostly inhibitors. chicken DT40 Tdp1-/-;hTDP1 cells + 20 nM CPT, ATP luminescence, 48 h; note: potency is the fitted concentration of half-maximal effect; nearly all actives have a fitted effect of over 55% in size
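Chicken DT40 Tdp1-/- cells complemented with human TDP1, 400 cells/well, exposed to compounds plus 20 nM camptothecin for at least 48 h at 37 C; viability read as ATP content by CellTiter-Glo luminescence.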
Numbers without * were called inactive; ? = inconclusive; / = no result shown. This is a sample that favours compounds with a hit; in the whole collection about 19% have one here. Unless noted, calls come from the whole dose curve; as a rule, active = well fitted curve in the direction sought with a large enough effect; inconclusive = small, poorly fitted or top-dose-only effect, or another doubt; inactive = no such curve, though single readings can be large; an effect the other way counts as inactive or inconclusive. Unless noted, % is set by controls: 0 for no effect and ±100 for the full control effect.

SMILES	DT40 TDP1 no CPT	HT1080NT lethal	HT1080 IDH1KD tx	IL1B secr inh	DT40 TDP1 CPT
COc1ccc2ccc3c(c2c1)N=C[C@]1(O3)N(C)c2ccccc2C1(C)C	10µM*	?	?	-26	18µM*
COC(=O)[C@]12CCCCC=C1N(Cc1ccc3c(c1)OCO3)C(=O)[C@H](CC(=O)N1CCN(C(=O)c3ccco3)CC1)C2	?	22%	14%	-56*	?
NC1=C(Cl)C(=O)c2ccccc2C1=O	4.6µM*	?	?	-13	5.2µM*
COc1ccc(C(=O)N(c2ccc(C)cc2)S(=O)(=O)c2ccc(C)cc2)cc1	23µM*	/	/	/	18µM*
O=C(NNC(=O)OCc1ccccc1)OCc1ccccc1	-9%	5%	-11%	-7	-2%
Cc1ccc(NC(=O)c2ccc(NC(=O)N3CCSc4ncccc43)cc2)cc1Cl	12µM*	/	/	/	16µM*
Cc1ccc(OCCCn2c(CO)nc3ccccc32)cc1	?	-1%	-10%	-6	?
Cc1cccn2c(=O)c(/C=C3\SC(=S)NC3=O)c(NCCCN3CCOCC3)nc12	23µM*	0%	5%	-83*	?
COc1ccc(/C=C/C(=O)OC(C)CN2CCOCC2)cc1 (configuration not stated)	-18%	-3%	0%	-15	-5%
COc1ccc(/C=C/C(=O)O)cc1S(=O)(=O)NC1CCS(=O)(=O)C1 (configuration not stated)	-3%	13%	17%	25	4%
CC(C)N(C(=O)[C@H]1C[C@H](CC(=O)NC(C)(C)C)C(=O)N2CCc3c([nH]c4cc(-c5ccco5)ccc34)[C@]12C)C(C)C	?	-22%	-23%	-67*	?
CC(C)CNC(=O)C1(C)CCCN1C(=O)CCc1cccs1 (configuration not stated)	-6%	6%	11%	-7	-17%
CCOc1cc(C(=S)N2CCOCC2)ccc1OS(=O)(=O)c1ccc(C)cc1	?	-24%	-26%	-1	-11%
Cc1cc(C)n2nc(C(=O)NCC(=O)Nc3ccc(F)c(F)c3)nc2n1	0%	4%	0%	10	-3%
CC(C)(C)c1ccc(N/N=C(\C#N)S(=O)(=O)C(C)(C)C)cc1	?	23µM*	?	?	4.6µM*
c1ccc(C2=Nc3ccccc3NC(c3ccccc3)C2)cc1 (configuration not stated)	15µM*	4%	-23%	-16	?
CCN(CC)C(=O)CSc1nnc(COc2ccc(OC)cc2)n1N	-5%	12%	9%	0	4%
CCCCN1C[C@H](CO)Oc2cccc(F)c2S1(=O)=O	3%	-2%	3%	20	-8%
CCCCCC(=O)Nc1cc(S(=O)(=O)N2CCOCC2)ccc1N1CCN(C)CC1	0%	-3%	-2%	-16	-11%
CCCN(CCC)C(=O)Cn1c(=O)n(-c2ccc(OC)cc2)c(=O)c2ccc(C(=O)NCc3ccc(C)cc3)cc21	16µM*	/	/	/	?
CCOC(=O)C1=C(COC(=O)c2cccnc2Cl)NC(=O)NC1C (configuration not stated)	-9%	19%	18%	-6	5%
Cn1cc(C(=O)C(=O)N2CCCCC2)c2ccccc21	2%	2%	2%	22	2%
CCc1nnc(NC(=O)c2cccc(S(=O)(=O)N3CCN(C)CC3)c2)s1	?	4%	-2%	17	?
CN1C(=O)C2(SCC(=O)N2c2ccc(Cl)cc2)c2ccccc21 (configuration not stated)	?	/	/	/	-28%
